PLK1 PBD block: blocks phosphopeptide binding to human PLK1 polo-box domain | 360,000 tested, 2.8% active | P53350 | AID 720504 | Potency, µM, for inactives: max response, negative = inhibition, most hits filed as inhibitors | Plk1 PBD binding of FITC phosphopeptide, fluorescence polarization; note: potency is the fitted concentration of half-maximal effect; series mostly up to about 57 µM; % is set by controls: 0 for no effect and ±100 for the full control effect; nearly all actives have a fitted effect of over 65% in size
MBNL1 CUG block: MBNL1-poly(CUG) RNA binding inhibition; Q9NR56; Potency, µM (top dose mostly 57.5 µM), without a hit: top-dose activity change, negative = inhibition, usual class: inhibitors; AID 2675; 280,000 tested, 0.036% active; TR-FRET MBNL1-His/biotin-(CUG)12 binding, 665/545 ratio; active = well fitted inhibition curve with a large enough effect in the signal ratio, with a control signal flat, not every such curve was filed as active; inconclusive = small, poorly fitted or top-dose-only effect, or effect the other way, or a change in a side signal; inactive = no such curve, though single readings can be large or run the other way; the % refers to the signal ratio; note: potency is the fitted concentration of half-maximal effect; % is set by controls: 0 for no effect and ±100 for the full control effect
Target sequence (Q9NR56 whole entry, looked up): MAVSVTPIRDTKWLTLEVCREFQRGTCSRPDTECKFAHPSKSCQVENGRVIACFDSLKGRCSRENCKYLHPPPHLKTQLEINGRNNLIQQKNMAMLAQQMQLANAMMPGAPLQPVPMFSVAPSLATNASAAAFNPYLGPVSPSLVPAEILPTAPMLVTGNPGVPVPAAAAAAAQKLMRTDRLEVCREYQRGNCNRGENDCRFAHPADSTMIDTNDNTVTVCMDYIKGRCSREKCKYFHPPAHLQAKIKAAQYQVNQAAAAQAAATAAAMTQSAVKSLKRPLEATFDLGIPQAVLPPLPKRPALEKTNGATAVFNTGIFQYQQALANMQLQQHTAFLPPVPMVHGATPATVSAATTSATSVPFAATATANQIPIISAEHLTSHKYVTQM
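Inhibition of protein-RNA binding appears as loss of TR-FRET between terbium anti-His antibody on MBNL1-His and streptavidin-XL665 on biotin-(CUG)12. Activity is normalized to buffer-only and uninhibited-complex controls.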
CBFb RUNX1 block: inhibitors of human CBF-beta and RUNX1 interaction; 230,000 tested, under 10 active; AlphaScreen CBFb-His/RUNX1-biotin binding, biochemical; Q01196+Q13951; Potency, µM (titrated, usually from 59.8 µM), without a hit: at the highest dose activity, negative = inhibition, actives largely listed as inhibitors; AID 1477; note: % of control where 0% means no effect
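CBF-beta (His) and RUNX1 (biotin), 30 nM each; 20 min preassociation; + compound, 15 min; + beads 50 ng each (Ni, streptavidin), 90 min; RT; AlphaScreen read.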
VDR inh: blocks the human vitamin D receptor. VDR-SRC2-3 peptide fluorescence polarization, 2 h. AID 504847. 400,000 tested, 0.93% active. Potency, µM, without a hit: max response, negative = inhibition, most hits filed as inhibitors. P11473; note: potency is the fitted concentration of half-maximal effect; % is set by controls: 0 for no effect and ±100 for the full control effect
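After 23 nl compound addition and a short centrifugation, plates sat for 2 hours at ambient temperature; polarization of fluorescence then indicated loss of VDR binding to peptide SRC2-3.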
hERG WT inh: inhibitors of human wildtype KCNH2 potassium channel; Q12809; U2OS, BacMam KCNH2, thallium flux FluxOr; hits give low values; activity change, % at 1.84 µM; 340,000 tested, 0.37% active; AID 720551;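 active = maximum activity change below -70%; inconclusive = maximum activity change between -70% and -50%; inactive = maximum activity change above -50%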; note: % is set by controls: 0 for no effect and ±100 for the full control effect
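U2OS cells were transduced with wild-type KCNH2 virus (2.03 x 10^8 / mL) for 4 h at room temperature, then cultured overnight at 37 C. Thallium flux was read with FluxOr dye. Rate constants were normalized to DMSO controls.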
KCNH2 3.1 inh: KCNH2 3.1 (human) potassium channel inhibition | U2OS KCNH2 3.1, thallium flux FluxOr; hits give low values | activity change, % (tested at about 1.8 µM) | 340,000 tested, 0.95% active;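 active = maximum activity change below -70%; inconclusive = maximum activity change from -70% to -50%; inactive = maximum activity change above -50%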;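 note: thallium influx rate constant from kinetic fluorescence after stimulation buffer; % is set by controls: 0 for no effect and ±100 for the full control effect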
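U2OS cells transduced with KCNH2 3.1 mutant virus (1.77 x 10^8 /mL, 4 h), plated overnight at 37 C, loaded 45 min with FluxOr dye plus Red40 quencher. Thallium flux rate constant from kinetic reads after stimulation buffer, normalised to controls.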
* marks the source's active call; other numbers are inactive results; ? = inconclusive; nt = no result shown; [ ] = dose if it differs, or a comment. The list is not random: actives were taken first. Their share in the collection is about 3.8%. Unless noted, calls come from the whole dose curve; as a rule, active = well fitted curve in the direction sought with a large enough effect; inconclusive = small, poorly fitted or top-dose-only effect, or another doubt; inactive = no such curve, though single readings can be large; an effect the other way counts as inactive or inconclusive.

SMILES	PLK1 PBD block	MBNL1 CUG block	CBFb RUNX1 block	VDR inh	hERG WT inh	KCNH2 3.1 inh
O=[N+]([O-])c1cc2c(cc1CN1CCN(c3ccccc3F)CC1)OCO2	-3%	?	nt	-11%	6	-16
Cc1noc(NS(=O)(=O)c2cccc3c(N(C)C)cccc23)c1C	nt	nt	2%[21.7 µM]	25µM*	nt	nt
O=C(CSc1ccc(Cl)cc1)Nn1cnnc1	11µM*	-19%	0%	71µM*	-6	-10
CC(=O)OCCn1c(=O)c2cc3c(=O)n(CCOC(C)=O)c(=O)c3cc2c1=O	12µM*	?	3%	4%	1	-13
CC(=O)c1ccc2c(c1)c(C#N)c1ccccc1[n+]2[O-]	2.4µM*	23%	nt	-14%	-19	6
CCN(CC)CCN1C(=O)/C(=C\c2ccc(Cl)c([N+](=O)[O-])c2)SC1=Nc1ccc(OC)cc1	-14%	24%	nt	?	-47	-99*
CCOc1cc(C(=O)NCC(=O)N2CCC3(CC2)NCCc2[nH]cnc23)cc(OCC)c1OCC	?	-3%	nt	-26%	0	11
CN=C1C=CC(=C(c2ccc(N(C)C)cc2)c2ccc(N(C)C)cc2)C=C1	nt	nt	nt	40µM*	nt	nt
O=C(O)c1ccc(-c2ccc(/C=C3\NC(=O)N(Cc4ccc(Cl)cc4)C3=O)o2)cc1Cl	15µM*	11%	?	79µM*	-4	11
CCOc1cc(/C=C2/C(=N)N3C(=NC2=O)SN=C3S(=O)(=O)CC)ccc1OC(=O)c1ccco1	27µM*	8%	nt	89µM*	29	23
O=C(NCC1CCCO1)C1CCN(S(=O)(=O)N2CCCC2)CC1 (centres undefined)	0%	5%	4%	-4%	-1	9
COc1ccc(OC)c(CNC(=O)c2cc3c(-c4ccc(OC)c(OC)c4)nn(C)c3s2)c1	nt	nt	nt	-13%	nt	nt
Cc1cc(C)c2nc(N3C(=O)C(O)=C(C(=O)c4ccco4)C3c3ccc(O)cc3)sc2c1 (centres undefined)	19µM*	nt	nt	79µM*	22	25
Cc1nc2ncnn2c(C)c1CCC(=O)NCCc1ccccc1	24µM*	-13%	-10%	-12%	0	-1
Cc1ccc(SCC(=O)NC2CCS(=O)(=O)C2)cc1C (centres undefined)	-15%	nt	nt	-11%	14	5
CC(=O)Nc1ccc(C(=O)CCl)cc1	5.3µM*	nt	-21%[21.7 µM]	-27%	-6	-29
CCOC(=O)c1ccn(-c2nc(-c3cccc(OC)c3)cc(C(F)(F)F)n2)n1	nt	nt	nt	-12%	nt	nt
O=C(COC(=O)CSc1ccc([N+](=O)[O-])cc1)NCCc1ccccc1	?	nt	nt	-19%	?	-1
COc1ccc(-n2c(=O)c3c4c(sc3n(Cc3ccccc3)c2=O)CCC4)c(OC)c1	nt	nt	nt	3%	nt	nt
CC(C)c1nnc(NC(=O)CN2C(=O)c3ccccc3C2=O)s1	2%	1%	0%	5%	9	15
Cc1ccc(C(=O)N2CCN(c3ccc(NC(=O)CSc4ccc(Cl)cc4)cc3)CC2)cc1	-4%	-17%	0%	1%	-118*	-118*
Nc1c(C(=O)O)sc2nc(-c3ccc(F)cc3)cc(-c3ccccc3)c12	30µM*	8%	7%	-29%	10	5
C/C(CCC(=O)O)=N/Nc1ccc([N+](=O)[O-])cc1[N+](=O)[O-]	-7%	nt	-10%	-3%	10	-12
CN(C)S(=O)(=O)c1cccc(NC(=S)Nc2ccc3cn[nH]c3c2)c1	21µM*	5%	-3%	-6%	-7	1
COc1ccc(S(=O)(=O)Nc2ccc3c(c2)CCCN3S(=O)(=O)c2ccc(C)cc2)cc1F	nt	nt	nt	18%	nt	nt
OCC1(Cc2ccccc2)CCCN(Cc2ccc(-c3ccco3)cc2)C1 (centres undefined)	-15%	-13%	2%	5%	-4	-26
